Measured values: PubChem BioAssay AID504326 (The Scripps Research Institute Molecular Screening Center, 2011)
Screen size: about 340,000 compounds; about 990 (0.29%) were called active. No stated cut-off is given here; in the data, active means activation above about 18%; inactive means the rest. What follows is part of a selection rich in actives, with near analogues and random picks from the rest.

What follows are molecules tested against Mu-type opioid receptor (Homo sapiens) + Delta-type opioid receptor (Homo sapiens) (UniProt P35372+P41143) (assay: agonists of OPRM1-OPRD1 heterodimerization, primary screen, cell-based, luminescence (AID 504326;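 further: 0% = vehicle-treated cells and 100% = reference agonist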)). Settings: cells, at 9.3 µM, stronger effect = higher value.
Chain of Mu-type opioid receptor (Homo sapiens) + Delta-type opioid receptor (Homo sapiens) (P35372 whole entry, looked up): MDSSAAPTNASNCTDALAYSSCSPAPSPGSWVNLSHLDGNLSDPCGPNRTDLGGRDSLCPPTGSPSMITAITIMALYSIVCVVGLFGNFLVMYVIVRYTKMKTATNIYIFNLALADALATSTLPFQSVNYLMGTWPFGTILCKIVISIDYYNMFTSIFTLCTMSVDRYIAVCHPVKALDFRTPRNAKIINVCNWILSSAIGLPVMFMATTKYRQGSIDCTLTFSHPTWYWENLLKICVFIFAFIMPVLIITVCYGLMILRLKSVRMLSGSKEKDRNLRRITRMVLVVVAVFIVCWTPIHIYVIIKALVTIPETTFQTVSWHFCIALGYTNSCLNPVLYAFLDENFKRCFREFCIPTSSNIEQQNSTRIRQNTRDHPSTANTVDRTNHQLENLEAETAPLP
Chain of Mu-type opioid receptor (Homo sapiens) + Delta-type opioid receptor (Homo sapiens) (P41143 whole entry, looked up): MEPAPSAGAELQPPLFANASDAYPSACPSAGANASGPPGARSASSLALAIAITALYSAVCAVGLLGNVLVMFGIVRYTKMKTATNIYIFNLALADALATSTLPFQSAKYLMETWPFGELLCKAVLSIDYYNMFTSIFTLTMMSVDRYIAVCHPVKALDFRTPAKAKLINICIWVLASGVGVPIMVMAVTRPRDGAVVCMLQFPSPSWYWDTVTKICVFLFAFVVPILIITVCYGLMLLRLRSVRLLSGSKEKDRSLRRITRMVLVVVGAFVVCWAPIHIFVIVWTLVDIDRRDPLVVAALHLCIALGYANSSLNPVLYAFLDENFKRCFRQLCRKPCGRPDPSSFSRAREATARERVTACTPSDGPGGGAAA

activation, active:
N#C/C(=C(/O)COC(=O)COc1ccc(Cl)cc1)c1nc2ccccc2[nH]1 24.4%
Cc1ccc(O)c(NC(=S)NC(=O)COc2ccc(Br)cc2)c1 22.7%
CN(C)CCCN(C(=O)c1ccc(S(=O)(=O)N2CCCc3ccccc32)cc1)c1nc2ccc(F)cc2s1 268%
C=C(C)COc1ccc(-c2n[nH]c(C)c2-c2ccccc2)c(O)c1 20.9%
COc1ccc(C(CCN(Cc2ccc(OC)c(OC)c2)C(=O)CCl)c2ccccc2)cc1 (stereo not drawn) 91.3%
CC(OC(=O)/C=C/c1ccccc1)C(=O)Nc1ccc(C(N)=O)cc1 (stereo not drawn) 34.1%
CCC(C(=O)OCC(=O)Nc1ccc(C(=O)Nc2ccc(OC)cc2)cc1)c1ccccc1 (stereo not drawn) 19.4%
COCCCNc1nc2c(-c3cccc(C)c3)nnn2c2ccc(Cl)cc12 41.8%
O=C(Nc1ccc(OC(F)(F)F)cc1)c1ccc2c(c1)no[n+]2[O-] 22%
Cc1ccc(CNC(=O)CC(NC(=O)c2ccccc2)c2ccccc2)cc1 (stereo not drawn) 22.7%
N#C/C(=C(/O)COc1cccc2ccccc12)c1nc2ccccc2[nH]1 20.5%

activation, inactive:
Cc1c(C(=O)c2cccc([N+](=O)[O-])c2)c2ccccn2c1CCC#N -2.59%
CCN(CC)C(=O)CC1(c2ccccc2OC)CCOC(C(C)C)C1 (stereo not drawn) -2.63%
COc1cccc(/C=N/Nc2ccc(S(=O)(=O)Nc3ccccc3C(=O)O)cc2[N+](=O)[O-])c1O -1.24%
COc1cccc(NC(C)=[N+](C)CCNS(=O)(=O)c2ccc(Cl)cc2)c1 -2.81%
Cc1cc2c(cc1C)N(Cc1ccccc1)C1=NCCCN12 -3.79%
Cc1ccc(F)cc1S(=O)(=O)Nc1cccc(C(=O)N2CCCC(C(N)=O)C2)c1 (stereo not drawn) 3.39%
CC(C)Cc1nnc(NC(=O)CN2C(=O)NC3(CCCCC3)C2=O)s1 -1.6%
C=C(C)COc1ccc(-c2ncncc2-c2ccc(OC)cc2)c(O)c1 0.28%
CCOC(=O)c1sc(NC(=O)C2CSC3(C)CCC(=O)N23)nc1C (stereo not drawn) -4.78%
COc1ccc(/C=C/C(=O)Nc2ccc(C34CC5CC(CC(O)(C5)C3)C4)cc2)cc1OC 3.53%
Cc1ccc(S(=O)(=O)N(Cc2cccc([N+](=O)[O-])c2)C(=O)N2CCN(C)CC2)cc1 2.18%
Cc1ccc(N2C(=O)N3[C@@H]4c5ccccc5OC[C@@H]4[C@@H](c4ccccc4)[C@@]3(C)C2=O)cc1 -1.07%
Oc1cccc2ccc(/C=C/c3ccc(Br)s3)nc12 1.72%
CC(=O)N1CCN(C(=O)C2(NC(=O)Nc3ccc(C)cc3)CCCCC2)CC1 -2.72%
CC(C)(C)NS(=O)(=O)c1ccc(NC(=O)C2CCCO2)cc1 (stereo not drawn) 0.39%
COCC(=O)Nc1ccc(Br)cc1 -3.01%
C/C=C/C=C/C(=O)O -2.37%
Cc1cccc(Oc2c([N+](=O)[O-])c(=O)n(C)c3ccccc23)c1 1.78%
CCOC(=O)Cc1ncccc1C(=O)Nc1ccc(OC(F)(F)F)cc1 -3.8%
O=C(COc1ccc2ccc(=O)oc2c1)NCC(O)c1ccccc1 (stereo not drawn) -1.9%
COc1ccc(NC(=O)CN(C)C(=O)c2ccc(COc3ccccc3)o2)cc1 -1.92%
COc1ccc(NC(=O)CCC(=O)Nc2cc(OC)c(NC(=O)c3ccco3)cc2OC)c(OC)c1 0.82%
FC(F)(F)c1ccc2nnc(-c3c(Cl)cccc3Cl)n2c1 -0.01%
CCNC(=O)CN(c1ccc(C)cc1)S(=O)(=O)c1ccc(SC)cc1 -4.37%
Cc1ccc(Nc2nc(Cl)c(C=O)s2)cc1 4.48%
COc1cccc(CC2(CO)CCCN(Cc3nc(-c4cccs4)oc3C)C2)c1 (stereo not drawn) 0.45%
CCN(CC)P(=O)(Nc1ccc(SC(F)F)cc1)c1ccc(N(C)C)cc1NC(=O)c1ccco1 (stereo not drawn) -0.5%
CC(=O)CSc1nc(CCc2ccccc2)c(C#N)c(=O)[nH]1 -2.33%
Cc1cc(NC(=O)c2cc3ccccc3o2)no1 -2.3%
O=C(CC(NC(=O)c1ccccc1)c1ccccc1)Nc1ccc(F)c(F)c1 (stereo not drawn) 1.24%
CN(C(=O)c1ccc(NC(=O)Cc2cccc(NC(=O)C3CCN(C(=O)c4ccccc4)CC3)c2)cc1)C1CC1 -0.88%
O=C(NCc1ccc(Cl)c(Cl)c1)c1cccnc1 0.81%
COc1ccc(-n2nnnc2CNC(=O)c2ccc3ccccc3c2)cc1 -0.36%
CC(=O)c1ccc(NC(=O)C(C)NCc2ccc(Cl)cc2)cc1 (stereo not drawn) -0.65%
COc1cccc(NC(=O)c2ccccc2N(Cc2ccccc2)S(C)(=O)=O)c1 -3.67%
O=C(CNC(=O)c1ccccc1F)c1ccc(Br)cc1 -3.5%
Cc1ccc(C2C(C#N)C(C#N)N3CCCN23)cc1 (stereo not drawn) 0.61%
O=C(CSc1nnc(CN2CCCC2)n1-c1ccc(F)cc1)c1ccc2c(c1)OCO2 -2.96%
CN(Cc1ccc(F)cc1)C(=O)CN1C(=O)c2ccccc2S1(=O)=O -2.95%
O=C(Cc1ccc(S(=O)(=O)N2CCOCC2)s1)N1CCN(c2ccc(C(F)(F)F)cc2[N+](=O)[O-])CC1 -0.92%
CC1CCCCC12NC(=O)N(CC(=O)OCC(=O)NCc1ccc(F)cc1)C2=O (stereo not drawn) -0.67%
CN(CC(=O)NCCc1ccccc1)S(=O)(=O)c1cnc[nH]1 -1.45%
O=C1CC[C@H](O)CCN1[C@H](CSc1ccc(Br)cc1)Cc1ccccc1 -1.02%
CCNC(=S)N1CCN(c2ncccn2)CC1 -2.13%
COCCOC1CCN(C(=O)c2ccc(OC)c(OC3CCN(C(C)C)CC3)c2)CC1 -3.67%
Cc1ccc(OCCCC(=O)Nc2ccc(S(=O)(=O)Nc3cc(C)nc(C)n3)cc2)cc1 0.21%
COCCN(C(=O)CCC(=O)Nc1nccs1)C(C(=O)NCCC(C)C)c1ccc(F)cc1 (stereo not drawn) -1.57%
